Only some compounds are listed: those with a hit (about 7.9% of all), similar ones and a draw of the others.
M1 agonist: M1 muscarinic receptor agonists, primary screen, CHO-M1 cells, Fluo-4 calcium, agonist mode. Fluo-4 calcium fluorescence; hits give high values. B-score at 10 µM. 64,000 tested, 3% active. AID 626, 2007;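 active = fluorescence rise, raw or as B-score row- and column-corrected plate score, outside the 99.7% band of its plate's samples, either direction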
M1 antag: antagonists of rat M1 muscarinic receptor | Muscarinic acetylcholine receptor M1 (Rattus norvegicus), P08482 | CHO-M1 cells, Fluo-4 calcium, ACh EC80 antagonist mode; hits give low values | B-score at 10 µM | 64,000 tested, 3.4% active;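 active = calcium fluorescence response, raw or row-and-column corrected B-score, differing from the plate sample mean either way at a set confidence level, mostly lower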
Her2 expr inh: inhibitors of Her2 protein expression, primary screen, SKBR-3 cells, AlphaScreen, 66K library; AID 645, 2007; HER2 level % of control, % at 10 µM; Receptor tyrosine-protein kinase erbB-2 (Homo sapiens), P04626; 65,000 tested, 0.69% active; SKBR-3 HER2 protein level, 18-24 h; hits give low values;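 active = HER2 level under 5% of the carrier-only control; inconclusive = no clear call, values can overlap the other calls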;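 also: lower value means stronger loss of Her2 protein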
PLAP activator: PLAP enzyme activators, biochemical, luminescence, HTS. purified PLAP enzyme, luminescent substrate read-out; hits give high values. activation fold at 20 µM. 96,000 tested, 1.2% active; in the data active = activation fold above about 2
Target sequence (P05187 whole entry, looked up): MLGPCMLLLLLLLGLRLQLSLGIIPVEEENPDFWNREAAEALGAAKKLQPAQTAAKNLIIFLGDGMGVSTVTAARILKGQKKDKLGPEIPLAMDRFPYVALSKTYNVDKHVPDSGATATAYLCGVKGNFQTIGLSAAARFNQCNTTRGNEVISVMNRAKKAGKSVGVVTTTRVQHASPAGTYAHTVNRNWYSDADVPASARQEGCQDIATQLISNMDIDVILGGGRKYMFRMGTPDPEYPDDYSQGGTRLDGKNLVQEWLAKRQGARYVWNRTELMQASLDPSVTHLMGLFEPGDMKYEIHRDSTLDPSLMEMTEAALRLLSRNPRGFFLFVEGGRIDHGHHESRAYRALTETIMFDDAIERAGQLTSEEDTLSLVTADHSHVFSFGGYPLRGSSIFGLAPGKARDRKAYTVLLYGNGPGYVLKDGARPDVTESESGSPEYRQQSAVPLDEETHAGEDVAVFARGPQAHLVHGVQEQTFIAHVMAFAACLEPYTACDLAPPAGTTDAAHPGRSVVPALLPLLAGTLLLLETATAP
Cav32 inh: Cav3.2 calcium influx blockers – cell-based, Fluo-4 calcium fluorescence, FDSS, MLSMR library, primary screen. 100,000 tested, 4% active. Voltage-dependent T-type calcium channel subunit alpha-1H (Homo sapiens), O95180. Cav3.2-expressing cells; hits give low values. B-score at 10 µM. AID 449739, 2010;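 active = single-dose well whose peak fluorescence ratio is a statistical outlier from its plate by either plate-standardised score or position-corrected B-score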
M1 ag confirm: rat M1 muscarinic receptor agonists, confirmation, CHO-M1 cells, Fluo-4 calcium, duplicate retest; fluorescence change (max-min) at 10 µM; 1,700 tested, 19% active; Fluo-4 calcium fluorescence, agonist mode; actives lie on both sides; shares compounds with M1 agonist;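 active = fluorescence change differs from the solvent-only DMSO control mean at a set confidence level in both duplicate runs; inconclusive = differs from solvent-only control mean in just one of two runs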;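 also: an EC20 dose of acetylcholine follows compound addition during the same imaging run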
M4 ag counter: agonist activity at rat M4 receptor, confirmation, counter-screen for M1 allosteric modulator project, cell-based, agonist mode; shares compounds with M1 agonist; CHO M4/Gqi5 cells, Fluo-4 calcium fluorescence; actives lie on both sides; fluorescence change (max-min) at 10 µM; 1,700 tested, 9% active; AID 1741, 2009;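 active = fluorescence change differing from the plate's solvent-only control wells at 99.7% confidence in both duplicates, whether higher or lower; inconclusive = differs from solvent controls in only one of two duplicates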
A number is an active result; - = inactive; ? = inconclusive; . = no result shown.

SMILES	M1 agonist	M1 antag	Her2 expr inh	PLAP activator	Cav32 inh	M1 ag confirm	M4 ag counter
COc1ccccc1CCn1cnc2c3cc(C)ccc3n(C)c2c1=O	1.8	-	-	-	-	?	-
Cc1nc2cc(F)ccc2n1C1CCN(S(=O)(=O)c2ccccc2)CC1	-	-	-	-	-	.	.
COC(=O)C(C(=O)OC)C(C)C(C(=O)OC)C(=O)OC	.	.	.	-	-	.	.
O=C(c1ccco1)N1CCN=C1SCc1ccccc1F	-3.3	-	-	-	-	-	-
COc1ccc(C2C=C(c3cccs3)Nc3nc(CCCO)nn32)cc1 (centres undefined)	288	-18	-	-	-12	2868	2408
CS(=O)(=O)N(CC(=O)N1CCCC1)c1cccc(Cl)c1Cl	-	-	-	-	-	.	.
Cc1csc(SCC(=O)Nc2cc(C(C)(C)C)nn2-c2ccccc2)n1	2.45	-	-	-	-	?	-
CCn1c(C(=O)N2CCC(C(=O)N3CCN(c4ccccn4)CC3)CC2)cc2sccc21	2.55	-	-	-	-	-	?
CCCOc1ccc(N2C(=O)CC(NCCCN3CCC(C(N)=O)CC3)C2=O)cc1 (centres undefined)	-	-	-	.	.	.	.
CC(CCc1ccco1)NC(=O)Cn1ncc2c1-c1ccccc1OC2 (centres undefined)	-	-	-	-	-	.	.
CCOC(=O)CN1CC23C=CC(O2)C(C(=O)Nc2ccc(C(C)=O)cc2)C3C1=O (centres undefined)	-	-	-	-	-	.	.
Cc1cccc(N(CC(=O)NCCC2=CCCCC2)S(C)(=O)=O)c1C	.	.	.	-	-	.	.
CCCCOCCCn1c(-c2ccco2)nc2nc3ccccc3nc21	4.2	-	-	-	-	?	-
COC(=O)c1ccc(-c2sc3nc(N4CCOCC4)c4c(c3c2N)CCCC4)o1	5.45	-	-	-	-	-	-
COc1ccccc1CCNC(=O)c1cnn2c(C(F)F)cc(C)nc12	2.5	-	-	-	-	-	-
O=C(CC(=O)N1CCN(c2ccccn2)CC1)Nc1ccc2nc3n(c(=O)c2c1)CCCCC3	-	-	-	-	.	.	.
NC(=O)C1(N2CCCCC2)CCN(Cc2ccccc2Cl)CC1	-	-	-	-	-	.	.
COC(=O)C1=C(N)Oc2cc(N(C)C)ccc2C1c1ccccc1OC (centres undefined)	10	-	-	-	-7	-	-
COc1ccc(C(=O)CSc2nc(SC)ns2)cc1OC	-2.8	-	-	-	-	-	-
CCC/C=C(\CCC)C(NS(=O)(=O)c1cccc2cccnc12)c1ccc(C(=O)OC)cc1 (centres undefined)	.	.	.	.	-	.	.
COc1ccccc1C1C=C(c2ccc(Cl)cc2)Nc2nc(NS(C)(=O)=O)nn21 (centres undefined)	54	-	-	-	-	88	-
CCc1ccccc1S(=O)(=O)Cc1ccc(C(=O)N2CCN(c3ccccc3OC)CC2)o1	7.2	-	-	-	-	-	?
O=C(O)c1cc2nc3c(c(C(F)(F)F)n2n1)CCc1ccccc1-3	-	-	-	-	-	.	.
COc1ccc(C2=NOC(C(=O)N3CCN(c4ccccc4OC)CC3)C2)cc1 (centres undefined)	2.6	-	-	-	-	-	?
COc1cc(NC(=O)c2ccccc2)c(OC)cc1NC(=O)CN1CCN(c2ccccn2)CC1	5.9	-	-	-	-	-	-
SMILES	M1 agonist	M1 antag	Her2 expr inh	PLAP activator	Cav32 inh	M1 ag confirm	M4 ag counter
CCN(CC)c1ccc2c(C)c(CN3CCOCC3)c(=O)oc2c1	7.1	-2.9	-	-	-	-	-
Cn1c2ccccc2c2c(C(=O)NCC3CCCO3)cn(C3CCCC3)c(=O)c21 (centres undefined)	8.8	-	-	-	-	-	-
CSCCC(NC(=O)OC(C)(C)C)C(=O)NC(C(=O)NC(CC(C)C)C(N)=O)C(C)C (centres undefined)	.	.	.	-	-	.	.
Cc1n[nH]c(C)c1S(=O)(=O)N(CC(=O)NC1CCCC1)c1ccc(C(C)C)cc1	3.9	-	-	2.3	-	-	-
Cc1cccc(NC(=O)CN(c2ccc(C(C)C)cc2)S(=O)(=O)c2c(C)nn(C)c2C)n1	.	.	.	-	-	.	.
CC(=O)c1cc(OC(=O)c2ccncc2)ccc1OC(=O)c1ccncc1	4.4	-	-	-	-	-	-
COc1cccc(C(c2nnnn2Cc2ccccc2)N2CCN(C3CCCC3)CC2)c1OC (centres undefined)	2.8	-1.7	-	-	-	-	-
CCC(C)NS(=O)(=O)c1ccc(-c2csnn2)s1 (centres undefined)	.	.	.	-	-	.	.
CCc1nc(C)cn1S(=O)(=O)c1cc(C)c(OC)cc1C	-3.74	-	-	-	-3.84	?	?
COc1ccc(C2=CC(c3ccc(Cl)cc3)n3cnnc3N2)cc1OC (centres undefined)	6.84	-	-	-	-	223	190
CCOC(=O)c1c(-c2ccccc2)nnn1-c1nc(OCC)nc(N2CCCCC2)n1	6.6	-	-	-	-7.6	-29	?
CC(C)CC(NS(=O)(=O)c1ccc2c(c1)oc(=O)n2C)C(=O)NCc1cccnc1 (centres undefined)	-	-	-	-	-	.	.
Cc1ccc(-c2nnn(CCC(=O)NC3CCCC3)n2)cc1	-	-	-	-	-	.	.
C#Cc1ccc([C@@H]2C=C(C(=O)NCc3ccccc3)O[C@H](OCCCCO)C2)cc1	.	.	.	.	-	.	.
CCOC(=O)c1ccccc1NC(=O)CSc1nc2ccccc2n1CC(=O)N1CCCC1	-	-	-	-	-	.	.
C=CCN1C(=O)/C(=C2/C(=O)N(CC(=O)O)c3ccccc32)S/C1=N/c1nccs1	.	.	.	-	.	.	.
Nc1c(C(=O)NCc2ccc3c(c2)OCO3)c2nc3ccccc3nc2n1CCCN1CCOCC1	-2.6	-	3.8	-	-	-	-
O=c1c(O)c(-c2ccc(O)cc2O)oc2cc(O)cc(O)c12	27	-	-	.	.	74	-
CC(=O)c1cccc(NC(=O)Nc2ccc3c(c2)N(C)C(=O)CS3)c1	3.2	-	-	-	-	-	?
CCOc1ncccc1C(=O)Nc1ccc2c(C)cc(=O)oc2c1	13	-	-	-	-	?	?
O=C(Cn1cc2c(n1)CCCC2)N1CCc2ccccc21	-	-	-	-	-	.	.
COc1ccc(OC)c2[nH]c(=O)c(CCNC(=O)c3cc4ccccc4o3)cc12	2.5	-	-	-	-	-	-
COc1ccc(C2C=C(c3ccccc3)Nc3nc(CCCO)nn32)cc1 (centres undefined)	9.3	-	-	-	-	72	-
O=C(CSc1cn(CCNC(=O)c2cccs2)c2ccccc12)NC1CCCC1	.	.	.	-	-	.	.
O=C(NCCCN1CCN(c2ccccc2)CC1)Nc1ccccc1C(F)(F)F	-	-	-	-	-	.	.
CN(Cc1ccccc1)S(=O)(=O)c1ccc(C(=O)Nc2nnc(C3CC3)o2)cc1	-	-	-	-	-	.	.
O=S(=O)(/C=C/c1ccccc1)Oc1ccccc1	.	.	.	-	-	.	.

High-throughput results: PubChem, several laboratories
